According to PubChem BioAssay AID1159580 (chemical genetic matrix, 2015):
Values joined by “and” are separate entries in the source; they are usually repeats but may differ in a detail not shown here. Equal values may be shown once. Among all 5,500 compounds or so, about 2,000 (36%) were called active. About 18% were inconclusive and are not listed. Cut-off read from the data, not from the text of the source: active = normalized growth mostly below about 0.91 (no sharp cut-off); inconclusive = no clear call, values can overlap the other calls; inactive = mostly above about 0.92. Some of the results follow.

Assay: chemical genetic growth profiling, strain panel (AID 1159580);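 note: tested at 20 µM; growth read once vehicle control cultures reached saturation at 30 °C; 1 = growth at the plate median or of vehicle wells; lower values mean less growth of the strain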
Conditions: S. cerevisiae deletion strains, growth OD

Measured: normalized growth

CCOC(=O)NNc1nncc2ccccc12
inactive: locus YAL013W, strain DEP1, stronger effect = lower value 0.992 | locus YAL021C, strain ccr4, stronger effect = lower value 1 | locus YAL026C, strain drs2, stronger effect = lower value 1.03 | locus YAL030W, strain snc1, stronger effect = lower value 1.02 | locus YBL061C, strain skt5, stronger effect = lower value 1.01 | locus YBR009C, strain hhf1, stronger effect = lower value 0.973 | locus YBR021W, strain FUR4, stronger effect = lower value 0.964 | locus YBR023C, strain chs3, stronger effect = lower value 1.02 | locus YBR171W, strain sec66, stronger effect = lower value 1.01 | locus YBR229C, strain ROT2, stronger effect = lower value 0.991 | locus YBR231C, strain swc5, stronger effect = lower value 0.993 | locus YBR279W, strain paf1, stronger effect = lower value 1.02 | locus YCL011C, strain gbp2, stronger effect = lower value 1.04 | locus YCL016C, strain dcc1, stronger effect = lower value 1.03 | locus YCL029C, strain bik1, stronger effect = lower value 0.97 | locus YCL061C, strain MRC1, stronger effect = lower value 0.994 | locus YCL069W, strain vba3, stronger effect = lower value 1.02 | locus YCR088W, strain abp1, stronger effect = lower value 1.01 | locus YDL005C, strain med2, stronger effect = lower value 1.03 | locus YDL035C, strain GPR1, stronger effect = lower value 0.978 | locus YDL040C, strain nat1, stronger effect = lower value 0.996 | locus YDL074C, strain BRE1, stronger effect = lower value 1.01 | locus YDL101C, strain DUN1, stronger effect = lower value 0.991 | locus YDL134C, strain PPH21, stronger effect = lower value 0.979 | locus YDL185W, strain tfp1, stronger effect = lower value 0.983 | locus YDL192W, strain arf1, stronger effect = lower value 0.98 | locus YDR001C, strain nth1, stronger effect = lower value 1.01 | locus YDR069C, strain doa4, stronger effect = lower value 0.985 | locus YDR101C, strain arx1, stronger effect = lower value 0.993 | locus YDR137W, strain rgp1, stronger effect = lower value 1.03 | locus YDR150W, strain NUM1, stronger effect = lower value 1 | locus YDR159W, strain sac3, stronger effect = lower value 0.94 | locus YDR162C, strain NBP2, stronger effect = lower value 0.987 | locus YDR195W, strain ref2 0.981 | locus YDR297W, strain sur2, stronger effect = lower value 1 | locus YDR318W, strain mcm21, stronger effect = lower value 0.974 | locus YDR334W, strain swr1, stronger effect = lower value 1.03 | locus YDR335W, strain msn5, stronger effect = lower value 1.01 | locus YDR388W, stronger effect = lower value 0.973 | locus YDR392W, strain spt3, stronger effect = lower value 0.998 | locus YDR502C, strain sam2, stronger effect = lower value 0.969 | locus YEL003W, strain gim4, stronger effect = lower value 0.998 | locus YEL037C, strain rad23, stronger effect = lower value 1.02 | locus YEL061C, strain CIN8 (second series), stronger effect = lower value 1 | locus YEL061C, strain CIN8, stronger effect = lower value 1 | locus YER015W, strain faa2, stronger effect = lower value 1.01 | locus YER016W, strain bim1, stronger effect = lower value 1.02 | locus YER110C, stronger effect = lower value 0.972 | locus YER111C, strain swi4, stronger effect = lower value 1.01 | locus YER155C, strain BEM2 (second series), stronger effect = lower value 1 | locus YER155C, strain BEM2, stronger effect = lower value 0.99 | locus YER167W, strain BCK2, stronger effect = lower value 0.989 | locus YFR010W, strain ubp6, stronger effect = lower value 0.979 | locus YGL078C, strain dbp3, stronger effect = lower value 0.98 | locus YGL086W, strain mad1, stronger effect = lower value 0.995 | locus YGL167C, strain pmr1, stronger effect = lower value 1 | locus YGL173C, strain kem1, stronger effect = lower value 0.972 | locus YGL227W, strain vid30, stronger effect = lower value 1.02 | locus YGL240W, strain doc1, stronger effect = lower value 0.998 | locus YGL248W, strain PDE1, stronger effect = lower value 1 | locus YGL253W, strain hxk2, stronger effect = lower value 1.02 | locus YGR135W, strain pre9, stronger effect = lower value 0.97 | locus YGR229C, strain SMI1, stronger effect = lower value 0.984 | locus YGR252W, strain gcn5, stronger effect = lower value 0.962 | locus YHR013C, strain ard1, stronger effect = lower value 1.02 | locus YHR027C, strain rpn1, stronger effect = lower value 0.993 | locus YHR030C, strain SLT2, stronger effect = lower value 0.99 and 0.966 | locus YHR079C, strain IRE1 (second series), stronger effect = lower value 0.983 | locus YHR079C, strain IRE1, stronger effect = lower value 0.982 | locus YHR094C, strain hxt1, stronger effect = lower value 0.973 | locus YHR129C, strain ARP1, stronger effect = lower value 0.999 | locus YHR142W, strain chs7, stronger effect = lower value 1.04 | locus YHR200W, strain rpn10, stronger effect = lower value 0.981 | locus YIL066C, strain RNR3, stronger effect = lower value 0.987 | locus YIL073C, strain SPO22, stronger effect = lower value 0.913 | locus YIL125W, strain kgd1, stronger effect = lower value 0.987 | locus YIR030C, strain dcg1, stronger effect = lower value 0.977 | locus YJL092W, strain hpr5, stronger effect = lower value 1.01 | locus YJL095W, strain BCK1 (second series), stronger effect = lower value 1.02 | locus YJL095W, strain BCK1, stronger effect = lower value 1.04 and 0.976 | locus YJL115W, strain asf1, stronger effect = lower value 1.03 | locus YJL129C, strain trk1, stronger effect = lower value 1.02 | locus YJL134W, strain LCB3, stronger effect = lower value 0.994 | locus YJL154C, strain vps35, stronger effect = lower value 1.01 | locus YJL164C, strain tpk1, stronger effect = lower value 0.993 | locus YJL166W, strain qcr8, stronger effect = lower value 0.983 | locus YJL168C, strain set2, stronger effect = lower value 0.981 | locus YJL187C, strain SWE1 (second series), stronger effect = lower value 1 | locus YJL187C, strain SWE1, stronger effect = lower value 1.02 | locus YJR043C, strain POL32, stronger effect = lower value 0.952
